Each structure is given as a SMILES string. Inconclusive results are not listed. Where a call stands in place of a potency, no number is given. Calls of active or inactive are those of the source. Calls come from the whole dose curve; as a rule, active = well fitted cell-killing curve with a large enough effect in the repeat runs; inconclusive = weak or mixed curves, or effect the other way; inactive = flat fitted curve, though single readings scatter.

This experiment in a line: qHTS assay to identify small molecule agonists of the sonic hedgehog signaling (Shh) pathway - cell viability counter screen (AID 1259366). Note: nearly all actives have a fitted effect of over 50% in size. The settings on record: NIH/3T3 Gli1-Luc viability, CellTiter-Fluor, 24 h; series mostly up to 92.4 µM. An excerpt:
National Center for Advancing Translational Sciences [NCATS]
NIH Chemical Genomics Center [NCGC]
U.S. Environmental Protection Agency [EPA]
National Institutes of Environmental Health Sciences [NIEHS]
National Toxicology Program [NTP]
U.S. Food and Drug Administration [FDA]
The sonic hedgehog (Shh) pathway is essential for normal embryonic development. Dysregulation of the Shh pathway can cause severe developmental defects in organs. Therefore chemicals that interfere with the pathway are potential developmental toxicants. A cell line designated 3T3Gli1-Luc (DMB/OARSA/CFSAN/FDA, Laurel, MD), a NIH/3T3 derived clone containing stably integrated Gli1-Luc reporter is used to detect chemical interference of the Shh pathway, by changes in the expression of the firefly Luc gene under the control of the Gli1 transcriptional response element. This cell line was used to screen Tox21 libraries for identifying and prioritizing the potential developmental toxicants that interfere Shh pathway. The cytotoxicity of the compounds was tested in parallel by measuring the cell viability using CellTiter-Fluor assay system (Promega, Madison, WI) in the same wells.
Tox21 Assay Protocol Summary:
3T3 Gli1-Luc cells were dispensed at 2,000 per well in 5uL of culture medium into white solid bottom 1536-well plates (Greiner Bio-One, Monroe, NC) using a Multidrop Combi (Thermo Scientific, Waltham, MA) dispenser. The assay plates were incubated at 37 C and 5% CO2 for 4hr, and then 23nL of compounds dissolved in DMSO and positive control were transferred using a Pintool station (Wako, San Diego, CA). The assay plates were incubated at 37C and 5% CO2 for 24hr. For viability read, after 23hr of compound treatment, 1uL of CellTiter-Fluor reagent (Promega Corporation, Madison, WI) was added to each well of the assay plates using Flying Reagent Dispenser (FRD, Aurora Discovery, San Diego, CA) and incubated the assay plates at 37C for 1hr. The fluorescence signal was quantified using a ViewLux plate reader (Perkin Elmer, Shelton, CT).
A general note: Quantitative high-throughput screening tests each substance at several concentrations.
For `CCNc1nc(NC(C)(C)C)nc(SC)n1`, the Potency result is “inactive”. For `O=[N+]([O-])c1ccc(Oc2ccc(Cl)cc2Cl)cc1` the value was “inactive”.

For `CC(C)C1(C)N=C(c2nc3ccccc3cc2C(=O)O)NC1=O` (stereo not given), the Potency entry was “inactive”. For `CCOP(=S)(OCC)Oc1cnc2ccccc2n1` the value was “inactive”; for `NCCc1ccc(O)cc1`, “inactive”. For `CCOC(=O)c1ccccc1C(=O)OCC` the value was “inactive”.

On to `CC(Oc1ccc(Cl)cc1Cl)C(=O)O` (stereo not given), for which the Potency entry is “inactive”. For `CCCN(CCC)c1c([N+](=O)[O-])cc(C(F)(F)F)cc1[N+](=O)[O-]` the value was “inactive”. For `CC(=O)C=C(C)C` the value was “inactive”; for `CON(C)C(=O)Nc1ccc(Cl)c(Cl)c1`, “inactive”. For `CCc1cccc(C)c1N(C(=O)CCl)C(C)COC` (stereo not given) the value was “inactive”. Turning to `COC(=O)c1ccccc1C(=O)OC`, the Potency entry is “inactive”. For `O=c1[nH]c(=O)[nH]c(=O)[nH]1`, the Potency result is “inactive”. For `CCC(C)(CC)c1cc(NC(=O)c2c(OC)cccc2OC)on1` the value was “inactive”. For `O=C(NC(=O)c1c(F)cccc1F)Nc1cc(Cl)c(OC(F)(F)C(F)C(F)(F)F)cc1Cl` (stereo not given) the value was “inactive”; for `ClCc1cccnc1`, “inactive”. As for `CN(N=O)c1ccccc1`, the Potency result was “inactive”. With `CCCCCOC(=O)c1ccccc1C(=O)OCCCCC`, the Potency result is “inactive”.

Regarding `Clc1cccc(Cl)c1Cl`, the Potency entry is “inactive”.

On to `CCOP(=S)(OCC)SCCSCC`, for which the Potency entry is “inactive”. For `CCCCOC(=O)c1ccccc1C(=O)OCCCC` the value was “inactive”; for `CNC(=O)Oc1ccccc1OC(C)C`, “inactive”; for `CC(C#N)CCC#N` (stereo not given), “inactive”. Turning to `CC(C)C#N`, the Potency result was “inactive”. For `NCC(O)c1ccc(O)cc1` (stereo not given) the value was “inactive”. For `Clc1ccc(Cl)cc1` the value was “inactive”; for `CN(C)CCO`, “inactive”. For `CC(C)(C)OOC(=O)c1ccccc1` the value was “inactive”; for `CCCCCCCCCl`, “inactive”; for `C=CCO`, “inactive”. Turning to `CCCCN(CC)C(=O)SCCC`, the Potency entry is “inactive”. For `c1ccc(-c2ccccc2)cc1` the value was “inactive”.

Turning to `CN1C(=O)CN=C(c2ccccc2)c2cc(Cl)ccc21`, the Potency result is “inactive”. On to `CC(C)=C[C@@H]1[C@@H](C(=O)OCc2coc(Cc3ccccc3)c2)C1(C)C`, for which the Potency result is “inactive”.

For the compound `Cc1cc(Cl)ccc1O`, the Potency entry is “inactive”. For `OCCN(CCO)CCO` the value was “inactive”; for `CC1OC(C)OC(C)O1` (stereo not given), “inactive”. For `O=C(O)c1ccccn1` the value was “inactive”. For `Nc1ccc(Cc2ccc(N)cc2)cc1` the value was “inactive”; for `ClCCBr`, “inactive”.

Values taken from PubChem BioAssay (Tox21).
